Compound activity (PubChem)
Shown are actives, neighbours in structure and some others; about 2.2% of the full set was active somewhere.
mIDH1 inhibitor – inhibitors of human mutant IDH1 R132H | O75874 | IDH1-R132H enzyme, NADPH consumption, diaphorase/resazurin fluorescence | Potency, µM (top dose mostly 76.6 µM), for inactives: at the top dose activity change, negative = inhibition, usual class: inhibitors | 0.093% of 390,000 active | AID 602179; also: potency is read from the fitted curve at half-maximal effect; % is scaled to controls: 0 for no effect and ±100 for the full control effect; nearly all actives have a fitted effect of over 65% in size
Target sequence (O75874 whole entry R132H, stated change not applied): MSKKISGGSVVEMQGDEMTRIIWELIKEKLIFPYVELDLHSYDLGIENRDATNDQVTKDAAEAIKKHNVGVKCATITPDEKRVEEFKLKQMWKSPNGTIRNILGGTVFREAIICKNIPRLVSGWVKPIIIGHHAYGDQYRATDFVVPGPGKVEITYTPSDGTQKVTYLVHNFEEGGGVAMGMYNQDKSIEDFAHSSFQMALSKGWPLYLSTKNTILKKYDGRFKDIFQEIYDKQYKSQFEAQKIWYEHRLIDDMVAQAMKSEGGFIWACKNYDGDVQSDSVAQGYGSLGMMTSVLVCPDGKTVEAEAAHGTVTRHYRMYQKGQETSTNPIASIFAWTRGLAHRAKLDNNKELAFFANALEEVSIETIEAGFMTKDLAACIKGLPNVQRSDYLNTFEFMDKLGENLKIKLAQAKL
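IDH1-R132H (0.5 ug/mL) preincubated 30 min with compound, then NADPH (0.016 mM) and alpha-KG (2 mM) added; 80 min at RT, pH 7.5. Remaining NADPH coupled via diaphorase/resazurin to fluorescence (540/590 nm); concentration-response curves normalized to no-enzyme control.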
HepG2 viability – kills HepG2 cells in TGF-b inhibitor counter-screen | HepG2 CAGA-GFP viability, ATP luminescence, 18 h | Potency, µM (highest dose often 46.1 µM), for inactives: at the highest dose activity change, negative = cytotoxicity, most hits filed as cytotoxic | 0.76% of 410,000 active; also: potency is read from the fitted curve at half-maximal effect
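CellTiter-Glo luminescence gave cytotoxicity after 18 hours at 37 degrees C. The cells were HepG2 CAGA-GFP in 1% FBS DMEM, stimulated with 500 pg/mL TGF-beta after compound addition. %Activity was normalised to no-cell wells (complete cell-killing) and DMSO (no toxicity), and curves were fitted and classified.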
LDHA block – blocks human lactate dehydrogenase A; P00338; purified LDHA, NADH/diaphorase-resazurin fluorescence; stronger effect = lower value; activity change, % (values are at about 110 or 230 µM); 0.15% of 480,000 active; AID 1347041; in the data active = activity change below about -30%; inconclusive = mostly about -25% to -30%;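 also: plate controls were DMSO wells for no effect and wells without enzyme for full effect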
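Enzyme activity of human lactate dehydrogenase 5 (2 nM; 0.06 mM NADH, 0.2 mM pyruvate, 5 min, RT) is measured via a resazurin/diaphorase fluorescence readout of residual NADH.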
ATXN2 expr inh – reduces ATXN2 reporter expression in HEK-293 cells; HEK-293 ATXN2-luciferase reporter, luminescence, 24 h; Potency, µM (doses to about 57 µM), for inactives: top-dose activity change, negative = inhibition, usual class: inhibitors; 0.72% of 360,000 active; AID 1745845; also: potency is read from the fitted curve at half-maximal effect; % is scaled to controls: 0 for no effect and ±100 for the full control effect; nearly all actives have a fitted effect of over 55% in size
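ATXN2-luciferase reporter cells (luciferase flanked by upstream and downstream ATXN2 gene portions) were treated 24 h at 37 °C with compounds at up to 57 uM. SteadyGlo luminescence gave expression; GF-AFC fluorescence gave viability.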
TGFb inhibitor – TGF-b pathway inhibition; HepG2 CAGA-GFP TGF-b/SMAD3 reporter, GFP fluorescence, 18 h; TGF-beta stimulated, 500 pg/mL final; Potency, µM (top dose mostly 46.1 µM), inactives show at the top dose activity, negative = inhibition, hits mostly inhibitors; 1.2% of 410,000 active; also: potency is read from the fitted curve at half-maximal effect; % is scaled to controls: 0 for no effect and ±100 for the full control effect; nearly all actives have a fitted effect of over 65% in size
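Inhibition of TGF-beta-driven CAGA-GFP reporter expression in HEPG2 cells is measured by cellular GFP fluorescence after 18 h stimulation with 500 pg/mL recombinant TGF-beta in 1% FBS medium at 37 degrees C.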
ATXN viability – viability counter-screen for ATXN expression inhibitors; Potency, µM (doses to about 56.7 µM), most hits filed as cytotoxic; AID 651635; 0.49% of 400,000 active; S2 cells (HEK-293 line with an ATXN2-luciferase reporter) viability, CellTiter-Fluor protease fluorescence, 24 h; also: potency is read from the fitted curve at half-maximal effect; nearly all actives have a fitted effect of over 40% in size
An asterisk follows results filed as active; ! = a repeat was not active. Unless noted, calls follow the shape of the dose curve; as a rule, active = well fitted curve in the direction sought with a large enough effect; inconclusive = small, poorly fitted or top-dose-only effect, or another doubt; inactive = no such curve, though single readings can be large; an effect the other way counts as inactive or inconclusive.

Results for CCc1nc2ccc(C(=O)Nc3ccc(Cl)c(Cl)c3)cn2c1N(C)Cc1ccc(OC)cc1 ?
HepG2 viability: -44.1%; LDHA block: -5.9; ATXN2 expr inh: inconclusive; TGFb inhibitor: 11.2µM*

How did OC(CNc1ccnc2cc(Cl)ccc12)CNC1CCCCC1 (centres undefined) do in these assays?
mIDH1 inhibitor: -3.5%; HepG2 viability: -92.9%; LDHA block: -8.6; ATXN2 expr inh: 31.6µM*; TGFb inhibitor: inconclusive

What do the screens show for `COc1ccc2sc(-c3ccc(SC)cc3)c(-c3ccc(O)cc3)c2c1`?
mIDH1 inhibitor: -5.0%; HepG2 viability: 12.6µM*; LDHA block: -6.6; ATXN2 expr inh: 22.4µM*; TGFb inhibitor: inconclusive; ATXN viability: inconclusive

What do the screens show for `c1ccc(-c2noc(-c3ccc4c(c3)OCO4)n2)nc1`?
mIDH1 inhibitor: 1.2%; HepG2 viability: 1.58µM*; LDHA block: 1.5; ATXN2 expr inh: inconclusive; TGFb inhibitor: -9.6%; ATXN viability: inactive

What do the screens show for `CS(=O)(=O)N1CCN(C2C3CC4CC(C3)CC2C4)CC1` (centres undefined)?
mIDH1 inhibitor: 0.0%; HepG2 viability: -39.7%; LDHA block: -31.9*; ATXN2 expr inh: -32.2%; TGFb inhibitor: -7.5%; ATXN viability: inactive

Results for N#CC1=C(N)NC(=S)C(C(N)=O)C1c1ccc(Cl)cc1Cl (centres undefined) ?
mIDH1 inhibitor: 5.7%; HepG2 viability: 7.08µM*; LDHA block: -0.4; ATXN2 expr inh: inconclusive; TGFb inhibitor: inconclusive; ATXN viability: 23.8µM*

How did Cc1ccc(CNC(=O)C2CCCN(Cc3nc(-c4cccc(C)c4)oc3C)C2)cc1 (centres undefined) do in these assays?
mIDH1 inhibitor: 32.3%; HepG2 viability: 15.8µM*; LDHA block: 0.1; TGFb inhibitor: inconclusive

What do the screens show for `Cc1nc2c(OCc3ccc(F)cc3)cccn2c1N(C)C(=O)CCC1CCCC1`?
HepG2 viability: -10.7%; LDHA block: 21.0; ATXN2 expr inh: inconclusive; TGFb inhibitor: -3.2%; ATXN viability: inconclusive

Results for CCn1c(C)nnc1SCC(=O)Nc1ccc(OC)cc1 ?
mIDH1 inhibitor: 4.8%; HepG2 viability: 6.31µM*; LDHA block: -0.7; TGFb inhibitor: -5.5%; ATXN viability: inactive

What do the screens show for `Clc1ccc(Cn2ncc3c(N4CCCCC4)ncnc32)cc1`?
mIDH1 inhibitor: 2.9%; HepG2 viability: -1.7%; LDHA block: -1.5; ATXN2 expr inh: -16.7%; TGFb inhibitor: 0.9%; ATXN viability: inactive

Results for Nc1cc(S(=O)(=O)N2CCCCC2)ccc1N1CCOCC1 ?
mIDH1 inhibitor: -10.4%; HepG2 viability: -0.6%; LDHA block: -1.2; ATXN2 expr inh: 2.7%; TGFb inhibitor: -0.7%; ATXN viability: inactive

What do the screens show for `N#Cc1nc(-c2ccccc2F)oc1N1CCCCC1`?
mIDH1 inhibitor: -8.1%; HepG2 viability: -2.7%; LDHA block: 0.0; ATXN2 expr inh: 5.0%; TGFb inhibitor: -0.9%; ATXN viability: inactive

What do the screens show for `COc1ccc(S(=O)(=O)c2c(SC)nn(CC(=O)Nc3ccc(C)c(Cl)c3)c2N)cc1`?
mIDH1 inhibitor: 1.6%; HepG2 viability: 5.5%; LDHA block: 0.1; ATXN2 expr inh: inconclusive; TGFb inhibitor: 7.08µM*; ATXN viability: inconclusive

How did C[C@H]1CN(C2CCCCC2)C(=O)[C@@H]1CC(=O)NCc1ccccc1 do in these assays?
mIDH1 inhibitor: -8.9%; HepG2 viability: -1.9%; LDHA block: -5.5; ATXN2 expr inh: 0.0%; TGFb inhibitor: inconclusive; ATXN viability: inactive

Results for COc1ccccc1-c1nn2c(=O)cc(CN3CCN(C(=O)/C=C/c4ccccc4)CC3)nc2s1 ?
mIDH1 inhibitor: -0.1%; HepG2 viability: -0.6%; LDHA block: 0.0; ATXN2 expr inh: -14.2%; TGFb inhibitor: inconclusive; ATXN viability: inconclusive

How did Cc1ccccc1NCc1nc2ccccc2n1CCOc1ccccc1 do in these assays?
mIDH1 inhibitor: -4.3%; HepG2 viability: -40.0%; LDHA block: -2.2; ATXN2 expr inh: 1.0%; TGFb inhibitor: 14.1µM*; ATXN viability: inconclusive

How did COc1ccc(NC(=O)C(c2ccc(OC)cc2)N(C)C(=O)CC2NC(=O)NC2=O)cc1 (centres undefined) do in these assays?
mIDH1 inhibitor: 4.9%; HepG2 viability: -23.5%; LDHA block: 7.3; ATXN2 expr inh: 6.7%; TGFb inhibitor: -7.8%; ATXN viability: inactive

How did COc1ccc(COc2ccc3ccc(=O)oc3c2)cc1 do in these assays?
mIDH1 inhibitor: 11.4%; HepG2 viability: -14.2%; LDHA block: -6.2; ATXN2 expr inh: 59.5%; TGFb inhibitor: 2.5%; ATXN viability: inactive

Results for CN(C)CCCN(C(=O)c1ccc2ccccc2c1)c1nc2cc3c(cc2s1)OCO3 ?
mIDH1 inhibitor: 0.7%; HepG2 viability: -38.5%; LDHA block: -4.3; ATXN2 expr inh: 25.1µM*; TGFb inhibitor: -29.5%; ATXN viability: 31.6µM*

How did C=CC[C@H](CC(=O)N[C@H](CO)Cc1ccccc1)C(=O)N[C@@H](COC(=O)[C@@H](CC=C)CC(=O)OC(C)(C)C)Cc1c[nH]c2ccccc12 do in these assays?
mIDH1 inhibitor: 4.0%; HepG2 viability: -101.7%; LDHA block: 2.4; ATXN2 expr inh: inconclusive; TGFb inhibitor: 11.2µM*

How did Clc1nc2ccccc2cc1-c1nnn(-c2ccccc2)n1 do in these assays?
mIDH1 inhibitor: -7.7%; HepG2 viability: 34.9%; LDHA block: -14.6; ATXN2 expr inh: 5.4%; TGFb inhibitor: 21.2%; ATXN viability: inactive

How did COc1ccc(-n2nc3c(N4CCC(C(=O)NCc5cccc(F)c5)CC4)nnc(C)c3c2C)cc1 do in these assays?
mIDH1 inhibitor: 0.0%; HepG2 viability: 15.8µM*; LDHA block: -8.6; ATXN2 expr inh: inconclusive; TGFb inhibitor: 10µM*; ATXN viability: inconclusive

Results for CCCCCCCCNC(C)C(O)c1ccc(SC(C)C)cc1 (centres undefined) ?
mIDH1 inhibitor: -5.2%; HepG2 viability: -102.5%; LDHA block: 3.7; ATXN2 expr inh: 25.1µM*!; TGFb inhibitor: inconclusive; ATXN viability: inconclusive

What do the screens show for `COc1ccc(-c2nc(C)c(CCNC(=O)Cc3ccc(F)cc3)s2)cc1OC`?
mIDH1 inhibitor: 2.2%; HepG2 viability: -15.6%; LDHA block: -0.2; ATXN2 expr inh: 5.2%; TGFb inhibitor: 1.3%; ATXN viability: inactive
